Reference: PubChem BioAssay (NCI)
This is part of a sample that, as a whole, favours compounds with a hit. Of some 83,000 tested, about 20% had one in any assay.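 Single-dose data. Exposure time 48 hours. Values below 10 considered active.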 Calls of active or inactive are those of the source.

Experiments:
Experiment in all cases: NCI-60 one-dose screen, 48 h (100 = growth as untreated, 0 = no growth, -100 = all killed)
SK-MEL-2 melanoma = settings: 10 µM unless noted
EKVX NSCLC = settings: 10 µM
SN12C renal = settings: 10 µM unless noted
UO-31 renal = settings: 10 µM unless noted
TK-10 renal = settings: 10 µM unless noted
ACHN renal = settings: 10 µM unless noted
CAKI-1 renal = settings: 10 µM unless noted
A498 renal = settings: 10 µM unless noted
CCRF-CEM leukemia = settings: 10 µM
MOLT-4 leukemia = settings: 10 µM unless noted

Measured: growth

C=C(NC(=O)[C@H](C(C)C)N(C)c1cccc2[nH]ccc12)C(=O)OC
inactive: SK-MEL-2 melanoma 104% | EKVX NSCLC 93.8% | SN12C renal 101% | UO-31 renal 80.1% | TK-10 renal 94.2% | ACHN renal 101% | CAKI-1 renal 92.6% | A498 renal 94.4% | CCRF-CEM leukemia 87.1% | MOLT-4 leukemia 107%

O=Nc1c(-c2c(O)[nH]c3cc(Br)ccc23)[nH]c2ccccc12
active: SK-MEL-2 melanoma -66.5% | UO-31 renal -28.9% | TK-10 renal -10.5% | ACHN renal 0.906% | CAKI-1 renal 2.36% | A498 renal -82% | CCRF-CEM leukemia -6.73% | MOLT-4 leukemia -68.9%
inactive: EKVX NSCLC 29.8% | SN12C renal 16.7%

Oc1ccccc1/C=N/N=C\c1ccccc1Cl
inactive: SK-MEL-2 melanoma 102% | EKVX NSCLC 75.9% | SN12C renal 92.6% | UO-31 renal 40.5% | TK-10 renal 132% | ACHN renal 95.8% | CAKI-1 renal 86.8% | A498 renal 141% | MOLT-4 leukemia 61.3%
active: CCRF-CEM leukemia 1.42%

Cc1ccc(C(=O)Nc2ccc(CN3CCN(C)CC3)c(C(F)(F)F)c2)cc1C#Cc1cnc(N)c2ccc(F)cc12
active: SK-MEL-2 melanoma -56.2% | EKVX NSCLC -92.2% | SN12C renal -90.8% | UO-31 renal -97.3% | TK-10 renal -84.5% | ACHN renal -100% | CAKI-1 renal -58% | A498 renal -69.9% | CCRF-CEM leukemia -58.7% | MOLT-4 leukemia -67.1%

Nc1ncn([C@@H]2O[C@H](CO)[C@@H](O)C2(F)F)c(=O)n1
active: ACHN renal 7.28%
inactive: SK-MEL-2 melanoma 104% | EKVX NSCLC 86.1% | SN12C renal 51.7% | UO-31 renal 39% | TK-10 renal 91.1% | CAKI-1 renal 27.9% | A498 renal 38% | CCRF-CEM leukemia 23.7% | MOLT-4 leukemia 35.6%

COC(=O)[C@@H]1[C@H](O)[C@H](C)[C@H](O)[C@H](C)/C=C\C=C(C)C(=O)Nc2c(C)c(OC(C)=O)c3c(c2O)C(=O)C(C)=C2OCOC(=C23)C(C)=C[C@@](C)(O)[C@H](O)[C@@H](C)[C@H]1OC(C)=O
inactive: EKVX NSCLC 112% | SN12C renal 112% | UO-31 renal 101% | TK-10 renal 73.5% | ACHN renal 122% | CAKI-1 renal 116% | A498 renal 141% | CCRF-CEM leukemia 99.3% | MOLT-4 leukemia 87.6%
active: SK-MEL-2 melanoma 8.13%

C#CCCCCCCC[C@@H]1OC(=O)[C@H]([C@@H](C)CC)NC(=O)[C@@H]([C@@H](C)CC)NC(=O)CC(=O)[C@@H]1C
inactive: SK-MEL-2 melanoma 107% | EKVX NSCLC 93.4% | SN12C renal 94.9% | UO-31 renal 60.9% | TK-10 renal 141% | ACHN renal 86.8% | CAKI-1 renal 69.8% | A498 renal 86.6% | CCRF-CEM leukemia 93% | MOLT-4 leukemia 87.2%

CCCCCCCCCCCCCCCCCC1=NCCN1CS(=O)(=O)O
inactive: SK-MEL-2 melanoma 69.9% | EKVX NSCLC 80.1% | SN12C renal 53.2% | UO-31 renal 16.6% | TK-10 renal 89.4% | ACHN renal 47.7% | CAKI-1 renal 17.3% | A498 renal 87.2% | MOLT-4 leukemia 12.3%
active: CCRF-CEM leukemia -5.55%

Cc1ccnc2c(NC(C)CCCN)cc(O)c(O)c12 (stereo not drawn)
inactive: SK-MEL-2 melanoma 91.9% | EKVX NSCLC 93.8% | SN12C renal 27.2% | UO-31 renal 83.7% | TK-10 renal 109% | ACHN renal 99.5% | CAKI-1 renal 89.3% | A498 renal 93.5% | CCRF-CEM leukemia 39.6% | MOLT-4 leukemia 54.1%

CCCCCCCCc1ccc(OCCOCC[N+](C)(C)CC)cc1 (tested in a mixture with another compound)
inactive: SK-MEL-2 melanoma 11.5% | EKVX NSCLC 71% | SN12C renal 21.5% | UO-31 renal 89.4% | TK-10 renal 96.1% | ACHN renal 102% | CAKI-1 renal 98.8% | A498 renal 73.8% | CCRF-CEM leukemia 28.7% | MOLT-4 leukemia 51.4%

N#CC1=C(N2CCOCC2)NC2c3ccccc3Sc3ccccc3N2C1=N (stereo not drawn)
inactive: SK-MEL-2 melanoma 108% | EKVX NSCLC 92.8% | SN12C renal 103% | UO-31 renal 72.9% | TK-10 renal 96.9% | ACHN renal 91.5% | CAKI-1 renal 94% | CCRF-CEM leukemia 82.7% | MOLT-4 leukemia 120%

COc1ccc(/C=C(/C(=O)N2CCN(c3ccc(C)cc3)CC2)c2cc(OC)c(OC)c(OC)c2)cc1N
inactive: SK-MEL-2 melanoma 23.7% | EKVX NSCLC 45.5% | SN12C renal 28.8% | UO-31 renal 51.2% | TK-10 renal 76.7% | ACHN renal 30.5% | CCRF-CEM leukemia 13.4%
active: A498 renal -11.1%

c1cc(C2CCCCC2)ccc1OCCCCCCN1CCNCC1
active: ACHN renal -7.79% | CCRF-CEM leukemia -51.7% | MOLT-4 leukemia -48.5%
inactive: SK-MEL-2 melanoma 87.8% | EKVX NSCLC 90.5% | SN12C renal 59.1% | UO-31 renal 56.6% | TK-10 renal 57% | A498 renal 61.5%

Cc1c(Cc2ccccc2)c(=O)oc2c(C)c(OCC(=O)n3nc(C#N)cc3N)ccc12
inactive: SK-MEL-2 melanoma 98.9% | EKVX NSCLC 97.7% | SN12C renal 102% | UO-31 renal 75.6% | TK-10 renal 123% | ACHN renal 93.6% | A498 renal 126% | CCRF-CEM leukemia 99.6% | MOLT-4 leukemia 98.5%

N#Cc1c(N)nc(Nc2nc3ccccc3[nH]2)nc1-c1ccc(Cl)cc1
inactive: SK-MEL-2 melanoma 114% | EKVX NSCLC 109% | SN12C renal 111% | UO-31 renal 82.8% | TK-10 renal 109% | ACHN renal 101% | CAKI-1 renal 86.9% | CCRF-CEM leukemia 95.9% | MOLT-4 leukemia 84.7%

COc1ccc(CNCCCN2C(=O)c3ccc4c5c(ccc(c35)C2=O)C(=O)N(CCCNCc2ccc(OC)c(OC)c2OC)C4=O)c(OC)c1OC
active: SK-MEL-2 melanoma -88.4% | EKVX NSCLC -77.2% | SN12C renal -90.8% | UO-31 renal -91.5% | TK-10 renal -84.7% | ACHN renal -90.3% | CAKI-1 renal -52.5% | CCRF-CEM leukemia -34% | MOLT-4 leukemia -43.9%

CCOC(=O)C1=C(C(F)(F)F)NC(=S)NC1CN1C(=O)c2ccccc2C1=O (stereo not drawn)
inactive: SK-MEL-2 melanoma 100% | EKVX NSCLC 113% | SN12C renal 105% | UO-31 renal 98.1% | TK-10 renal 107% | ACHN renal 105% | A498 renal 133% | CCRF-CEM leukemia 40.7% | MOLT-4 leukemia 93.7%

COc1ccc(/C(=C(\c2ccccc2)[N+](=O)[O-])c2ccc(OCCN3CCCC3)cc2)cc1
inactive: SK-MEL-2 melanoma 79.4% | EKVX NSCLC 96.9% | SN12C renal 83.4% | UO-31 renal 28.1% | TK-10 renal 80.4% | ACHN renal 75.4% | CAKI-1 renal 76.9% | CCRF-CEM leukemia 67.6% | MOLT-4 leukemia 71.9%

COC(=O)c1ccc2[nH]c(O)c(C(=Nc3ccc(N(C)C(=O)CN4CCN(C)CC4)cc3)c3ccc(OC)cc3)c2c1
inactive: SK-MEL-2 melanoma 16.9% | EKVX NSCLC 45.7% | SN12C renal 17% | UO-31 renal 14.3% | TK-10 renal 27.6% | ACHN renal 14.9%
active: CAKI-1 renal 5.5% | CCRF-CEM leukemia 6.43% | MOLT-4 leukemia 2.57%

Nc1cc(N)c2nc(-c3ccccc3)c(NCCc3ccc(Cl)c(Cl)c3)nc2c1
active: SK-MEL-2 melanoma -62.7% | EKVX NSCLC -100% | SN12C renal -96.6% | UO-31 renal -93% | TK-10 renal -92.5% | ACHN renal -100% | A498 renal -34.4% | CCRF-CEM leukemia -66.1%

CC1(C)CC(=O)C2=C(C1)Oc1nc(N)c(C#N)c(N)c1C2c1ccc(F)cc1 (stereo not drawn)
inactive: SK-MEL-2 melanoma 107% | EKVX NSCLC 97.4% | SN12C renal 107% | UO-31 renal 181% | TK-10 renal 72.8% | ACHN renal 107% | A498 renal 102% | CCRF-CEM leukemia 118% | MOLT-4 leukemia 74.4%

C[C@]12C=CC(=O)C=C1[C@@H](F)C[C@@H]1[C@@H]2[C@@H](O)C[C@@]2(C)[C@H]1CC[C@]2(O)C(=O)CO
inactive: SK-MEL-2 melanoma 107% | EKVX NSCLC 83% | SN12C renal 69.8% | UO-31 renal 79.3% | TK-10 renal 107% | ACHN renal 99.4% | CAKI-1 renal 88.6% | CCRF-CEM leukemia 46.5% | MOLT-4 leukemia 108%

Cc1c(Cc2ccccc2)c(=O)oc2c(C)c(OCc3n[nH]c(=S)o3)ccc12
inactive: SK-MEL-2 melanoma 101% | EKVX NSCLC 79% | SN12C renal 67.8% | UO-31 renal 94.8% | TK-10 renal 116% | ACHN renal 89.2% | A498 renal 67.3% | CCRF-CEM leukemia 22.8% | MOLT-4 leukemia 19.8%

COc1ccc(OC)c(Cn2cc3c(c2)-c2oncc2CC3)c1
inactive: SK-MEL-2 melanoma 45% | EKVX NSCLC 42% | SN12C renal 45.9% | UO-31 renal 41.9% | TK-10 renal 68.9% | ACHN renal 55.8% | A498 renal 24.2% | CCRF-CEM leukemia 16% | MOLT-4 leukemia 28.7%

COc1cc(CNC(=O)CCCC/C=C/C(C)C)ccc1OCc1nnc(Nc2ccccc2F)o1
inactive: SK-MEL-2 melanoma 111% | EKVX NSCLC 77.1% | SN12C renal 70.5% | UO-31 renal 52.8% | TK-10 renal 97.7% | ACHN renal 56.1% | A498 renal 92.5% | CCRF-CEM leukemia 83% | MOLT-4 leukemia 82%

O=C1N/C(=N\c2nnc(-c3ccc(O)cc3)s2)S/C1=C\c1ccccc1O
inactive: SK-MEL-2 melanoma 103% | EKVX NSCLC 101% | SN12C renal 93.2% | UO-31 renal 72.4% | TK-10 renal 97.9% | ACHN renal 97.8% | A498 renal 107% | CCRF-CEM leukemia 95.8% | MOLT-4 leukemia 100%

COc1ccc(Oc2[nH]n(C3=Nc4ccccc4Sc4ccccc43)c(=O)c2C#N)cc1
inactive: SK-MEL-2 melanoma 101% | EKVX NSCLC 94.4% | SN12C renal 102% | UO-31 renal 87.9% | TK-10 renal 108% | ACHN renal 89.5% | CAKI-1 renal 92.4% | CCRF-CEM leukemia 92.8% | MOLT-4 leukemia 107%

CCCCCCCCCc1cc[n+](CC(=O)c2ccc([N+](=O)[O-])cc2)cc1
active: SK-MEL-2 melanoma -73.9% | SN12C renal -2.2% | MOLT-4 leukemia 1.62%
inactive: EKVX NSCLC 11.1% | UO-31 renal 35% | TK-10 renal 48.4% | ACHN renal 48.1% | CAKI-1 renal 74.9%

C[C@@H](c1ccc2c(c1)[nH]c1ccc(Cl)cc12)c1nc2ccc(Cl)cc2[nH]1
inactive: SK-MEL-2 melanoma 106% | EKVX NSCLC 75.5% | SN12C renal 80.6% | UO-31 renal 58% | TK-10 renal 85.6% | ACHN renal 79.6% | A498 renal 99.7% | CCRF-CEM leukemia 16.6% | MOLT-4 leukemia 49.4%
